Reference: PubChem BioAssay (NCI)
Where “and” joins values, the source holds several entries; their conditions need not be identical. Equal values may be shown once. About 83,000 compounds went through this panel and 20% of them were active in at least one assay; those are over-represented in the sample as a whole.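 Note: values are percent growth. 100 is the growth of untreated cells, values between 100 and 0 indicate rising inhibition; between -100 and 0 indicates cell death.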 Calls of active or inactive are those of the source. Rule for the calls: active = growth percent below 10; inactive = the rest.

What was measured:
Assay in all cases: NCI-60 one-dose screen, 48 h (100 = growth as untreated, 0 = no growth, -100 = all killed)
Settings in all cases: 10 µM unless noted
T-47D breast = tested on: T-47D breast
BT-549 breast = tested on: BT-549 breast
SW-620 colon = tested on: SW-620 colon
MCF7 breast = tested on: MCF7 breast
HCT-116 colon = tested on: HCT-116 colon
HCC-2998 colon = tested on: HCC-2998 colon
KM12 colon = tested on: KM12 colon
MDA-MB-435 melanoma = tested on: MDA-MB-435 melanoma

Row | Compound | growth (T-47D breast) | growth (BT-549 breast) | growth (SW-620 colon) | growth (MCF7 breast) | growth (HCT-116 colon) | growth (HCC-2998 colon) | growth (KM12 colon) | growth (MDA-MB-435 melanoma)
1 | CC1CCCc2sc3nc(NNC(=O)c4cnccn4)n(-c4ccccc4)c(=O)c3c21 (centres undefined) | 10.9% (inactive) and 3.31% (active) | 12.8% (inactive) | 23.7% (inactive) and 19.7% (inactive) | 6.57% (active) and 0.695% (active) | 7.09% (active) and -13.3% (active) | 34.2% (inactive) and 40.9% (inactive) | 20% (inactive) and 19.2% (inactive) | 
2 | O=C1OC(Oc2ccc(Br)cc2)(c2ccccc2)c2ccccc21 (centres undefined) | 73.6% (inactive) and 76.6% (inactive) | 88.4% (inactive) and 120% (inactive) |  | 89% (inactive) and 101% (inactive) | 65.6% (inactive) and 54.6% (inactive) | 102% (inactive) and 87.3% (inactive) | 87.7% (inactive) and 76.3% (inactive) | 102% (inactive) and 79.5% (inactive)
3 | CCOC(=O)Nc1nc2ccccc2[nH]1 | 110% (inactive) and 42.1% (inactive) | 105% (inactive) and 11.7% (inactive) | 108% (inactive) and 12% (inactive) | 113% (inactive) and 17.8% (inactive) | 106% (inactive) and 23% (inactive) | 108% (inactive) and -9.87% (active) | 106% (inactive) and 26.2% (inactive) | 
4 | O=C(N/N=C/c1ccc2c(c1)OCO2)c1ccncc1 | 112% (inactive) and 102% (inactive) | 103% (inactive) and 102% (inactive) | 93.6% (inactive) and 98.3% (inactive) | 107% (inactive) and 86.8% (inactive) | 105% (inactive) and 101% (inactive) | 103% (inactive) and 113% (inactive) | 91.9% (inactive) and 103% (inactive) | 
5 | CC(C)Oc1ccc2cc(-c3nn(CC4CCNCC4)c4ncnc(N)c34)ccc2c1 | 77.8% (inactive) and -8.43% (active) | 73.2% (inactive) and -5.14% (active) | 91.7% (inactive) and 1.44% (active) | 83.6% (inactive) and 15.2% (inactive) | 50.4% (inactive) and 9.14% (active) | 77.7% (inactive) and -13.5% (active) | 86.4% (inactive) and 22.4% (inactive) | 
6 | Cc1ccc(S(=O)(=O)Nc2nc3ccccc3nc2Nc2ccc3nsnc3c2)cc1 | 33.6% (inactive) and 62.8% (inactive) | 37% (inactive) and 51.5% (inactive) |  | 50.9% (inactive) and 50.5% (inactive) | 38.4% (inactive) and 42.2% (inactive) | 42.1% (inactive) | 48.7% (inactive) and 44.1% (inactive) | 36.3% (inactive) and 66.4% (inactive)
7 | C1CCCCNCCC1 | 101% (inactive) | 114% (inactive) |  | 101% (inactive) | 107% (inactive) | 112% (inactive) | 115% (inactive) | 94.6% (inactive)
8 | CN(Cc1ccccc1)Cc1ccccc1 | 92.8% (inactive) | 106% (inactive) |  | 97.9% (inactive) | 103% (inactive) | 99.4% (inactive) | 98.5% (inactive) | 105% (inactive)
9 | N#CC(C#N)=C/C=C/c1cccc([N+](=O)[O-])c1 | 39.1% (inactive) and 17% (inactive) | 57.1% (inactive) |  | 32.4% (inactive) and 18% (inactive) | -64.6% (active) and -91.7% (active) | -79.1% (active) and -79.8% (active) | 8.85% (active) and -76.4% (active) | 6.2% (active) and -53.1% (active)
10 | O=C(N/N=C/c1cccc2ccccc12)C1CC1 | 98.9% (inactive) and 109% (inactive) | 101% (inactive) | 110% (inactive) and 102% (inactive) | 80.3% (inactive) and 87.5% (inactive) | 106% (inactive) and 102% (inactive) | 104% (inactive) and 101% (inactive) | 108% (inactive) and 104% (inactive) | 
11 | O=[N+]([O-])c1ccccc1/C=N\Nc1ccccc1 | 48.2% (inactive) and 57.9% (inactive) | 91.1% (inactive) and 97.8% (inactive) | 95% (inactive) and 93.3% (inactive) | 66.3% (inactive) and 69.4% (inactive) | 79.2% (inactive) and 84.5% (inactive) | 88.6% (inactive) and 91.5% (inactive) | 40.6% (inactive) and 36.1% (inactive) | 
12 | O=C(O)CCCCc1ccc([N+](=O)[O-])cc1 | 102% (inactive) and 107% (inactive) | 100% (inactive) | 96.4% (inactive) and 116% (inactive) | 92.4% (inactive) and 98.2% (inactive) | 103% (inactive) and 102% (inactive) | 106% (inactive) and 94.9% (inactive) | 91.1% (inactive) and 108% (inactive) | 
13 | NC(=S)N/N=C(\c1ccc(Br)cc1)C1CC1 | 70.1% (inactive) and 36.2% (inactive) | 99.6% (inactive) and 106% (inactive) | 79.7% (inactive) and 71.1% (inactive) | 24.4% (inactive) and 20.6% (inactive) | 7.26% (active) and 2.42% (active) | 97.2% (inactive) and 93.9% (inactive) | 101% (inactive) and 108% (inactive) | 
14 | CNc1ccc2nc3ccc(=[N+](C)C)cc-3sc2c1 | -12.4% (active) and -16.3% (active) | 49.1% (inactive) |  | -65.8% (active) and -27.2% (active) | -8.61% (active) and -49.3% (active) | 31.5% (inactive) and 33.6% (inactive) | 18.2% (inactive) and 14.2% (inactive) | -63.5% (active) and -47% (active)
15 | CC1=C[C@H]2c3c(c(O)c(O)c4oc5cc(O)cc(O)c5c(=O)c34)[C@H](c3cc(O)c(O)c4oc5cc(O)cc(O)c5c(=O)c34)[C@H]2C(C)(C)C1 | -1.57% (active) | 7.04% (active) and -11.3% (active) |  | -19.7% (active) and -76.5% (active) | -61.9% (active) and -52.5% (active) | 14.3% (inactive) and -61% (active) | -27% (active) and -71.5% (active) | -69.8% (active) and -76.7% (active)
16 | Nc1ccc2[nH]c(-c3ccccc3)cc(=O)c2c1 | 78% (inactive) | 81.2% (inactive) | 57.6% (inactive) | 51.7% (inactive) | 81% (inactive) | 78.3% (inactive) | 45.2% (inactive) | 
17 | Cc1cc(O)c(C(C)C)cc1S(=O)(=O)O (tested in a mixture with another compound) | 89.2% (inactive) and 58.9% (inactive) and 96.5% (inactive) | 96.8% (inactive) and -9.88% (active) and 113% (inactive) | 109% (inactive) and 23.2% (inactive) and 102% (inactive) | 89.5% (inactive) and 4.62% (active) and 81.2% (inactive) | 85.9% (inactive) and 6.36% (active) and 104% (inactive) | 91.7% (inactive) and -59% (active) and 112% (inactive) | 116% (inactive) and 13.2% (inactive) and 113% (inactive) | 
18 | O=c1c2ccccc2nc2n1Cc1nc3ccccc3c(=O)n1C2 | 106% (inactive) and 108% (inactive) | 89.8% (inactive) and 94.1% (inactive) | 97.3% (inactive) and 103% (inactive) | 84.5% (inactive) and 97.9% (inactive) | 111% (inactive) and 94.6% (inactive) | 106% (inactive) and 104% (inactive) | 99.6% (inactive) and 101% (inactive) | 
19 | Cc1ccc(OCC2OC(n3cnc4nc(Cl)nc(Cl)c43)CC2Oc2ccc(C)cc2)cc1 (centres undefined) |  |  |  | 0.206% [100 µM] (active) and -99.2% [100 µM] (active) |  |  |  | 
20 | CCCCCCCCCCCCCCCCOc1ccc(C)cc1 |  | 112% (inactive) | 101% (inactive) | 102% (inactive) | 108% (inactive) | 105% (inactive) | 108% (inactive) | 111% (inactive)
21 | N#Cc1nc(C(F)(F)F)oc1N |  |  |  | 66.3% [100 µM] (inactive) and 98.4% [100 µM] (inactive) |  |  |  | 
22 | NC(=S)Nc1[nH]c(=S)nc2c1SC1=N/C(=C\c3ccco3)C(=O)N12 |  |  |  | 20.2% [100 µM] (inactive) and 4.03% [100 µM] (active) |  |  |  | 
23 | O=C(Cc1cccc2ccccc12)N/N=C/c1ccc2c(c1)CCC2 |  | 92.5% (inactive) | 54.8% (inactive) | 80.5% (inactive) | 66.4% (inactive) | 81.9% (inactive) | 54.3% (inactive) | 7.56% (active)
24 | CC(C)Cc1ccc(C(C)C(=O)NCc2ccc(Cn3c(=O)sn(CCCCl)c3=O)cc2)cc1 (centres undefined) | 57% (inactive) and -46.4% (active) | 92.3% (inactive) and -67.8% (active) |  | 57.3% (inactive) and -31.3% (active) | 92.4% (inactive) and -65.6% (active) | 95.7% (inactive) and -44.7% (active) | 95% (inactive) and 4.78% (active) | 
